Inconclusive results are not listed. Active and inactive are the calls of the source. Unless noted, the call rests on the fitted dose curve.

A short description of one test: qHTS Assay for Identification of Small Molecule Inducers of Hypoxia Response (AID 2120; active means well fitted curve in the direction sought with a large enough effect in the signal ratio, with a control signal flat, not every such curve was filed as active; the % refers to the signal ratio). The note with it: hypoxia response reporter cells, beta-lactamase ratio readout; series mostly up to 104 µM. An outline of the steps: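 Cell-based qHTS for reporter induction: hypoxia response element controlled beta-lactamase in ME-180 cells. Compounds incubated 17 h at 37 degrees C; activity from blue/green (460/530 nm) ratio, inducers ranked by AC50.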
Background: In qHTS, concentration-response curves come from the screen itself.
Consider `COC(=O)C(c1ccccc1)C1CCCCN1` (stereo not drawn), for which the outcome was inactive.

`Nc1ccccc1`: the result was inactive.

For the compound `C[C@]12CCC(=O)C=C1CC[C@@H]1[C@@H]2CC[C@@]2(C)[C@H]1CC[C@]2(C)O`, the outcome was inactive.

Regarding `Nc1ccccc1C(=O)O`, the outcome was inactive.

Turning to `CC(C)NC(C)C`, the outcome was inactive.

Regarding `C[C@]1(O)CC[C@H]2[C@@H]3CCC4=CC(=O)CC[C@]4(C)[C@@]3(F)[C@@H](O)C[C@@]21C`, the outcome was inactive.

On to `CCOC(=O)CC(SP(=S)(OC)OC)C(=O)OCC` (stereo not drawn), for which the result was inactive.

`CCCC(C)(COC(N)=O)COC(N)=O`: the outcome was inactive.

A short description of another test: Validation screen for inhibitors of Lassa infection (AID 463096). The note with it: Lassa virus infection, cell-based; series mostly up to 46.1 µM.
As to `C=CC(N)CCC(=O)O` (stereo not drawn), the compound was called inactive.

`CC(C)(C)NCC(O)c1cc(O)cc(O)c1` (stereo not drawn): the call was inactive.

On to `CC1COc2c(N3CCN(C)CC3)c(F)cc3c(=O)c(C(=O)O)cn1c23` (stereo not drawn), for which the call was inactive.

Regarding `C[C@H]1O[C@@H](n2cc(F)c(=O)[nH]c2=O)[C@H](O)[C@@H]1O`, the compound was called inactive.

Regarding `c1ccc2c(c1)CCCC2C1=NCCN1` (stereo not drawn), the compound was called inactive.

Consider `C[C@]12CCC(=O)C=C1CC[C@@H]1[C@@H]2[C@@H](O)C[C@@]2(C)[C@H]1CC[C@]2(O)C(=O)COC(=O)CCC(=O)O`, for which the compound was called inactive.

As to `CC(C)NCC(O)c1ccc(NS(C)(=O)=O)cc1` (stereo not drawn), the call was inactive.

In the case of `CCN1CCC[C@H]1CNC(=O)c1c(O)c(Cl)cc(Cl)c1OC`, the compound was called inactive.

Regarding `CC(C)NCC(O)c1cc(O)cc(O)c1` (stereo not drawn), the compound was called inactive.

Consider `CN=C(NC#N)Nc1ccc(C2=NNC(=O)CC2C)cc1` (stereo not drawn), for which the result was inactive.

For `C[C@](N)(Cc1ccc(O)cc1)C(=O)O`, the call was inactive.

For the compound `O=C(NCC1CCCCN1)c1cc(OCC(F)(F)F)ccc1OCC(F)(F)F` (stereo not drawn), the compound was classed as inactive.

Take `CC(C)(Oc1ccc(C2CC2(Cl)Cl)cc1)C(=O)O` (stereo not drawn): the call was inactive.

In the case of `Cc1nnc(SCC2=C(C(=O)O)N3C(=O)[C@@H](NC(=O)Cn4cnnn4)[C@H]3SC2)s1`, the outcome was inactive.

On to `CO[C@@]1(NC(=O)CSCC#N)C(=O)N2C(C(=O)O)=C(CSc3nnnn3C)CS[C@@H]21`, for which the result was inactive.

As to `CNCC(O)c1ccc(O)c(O)c1` (stereo not drawn), the outcome was inactive.

As for `CCn1cc(C(=O)O)c(=O)c2cc(F)c(N3CCNC(C)C3)c(F)c21` (stereo not drawn), the call was inactive.

For the compound `CO/N=C(\C(=O)N[C@@H]1C(=O)N2C(C(=O)O)=C(COC(C)=O)CS[C@H]12)c1csc(N)n1` (stereo in doubt), the call was inactive.

For the compound `CCOC(=O)C1=C(C)NC(C)=C(C(=O)OC)C1c1cccc([N+](=O)[O-])c1` (stereo not drawn), the call was inactive.

For `NC(=O)c1ncn([C@@H]2O[C@H](CO)[C@@H](O)[C@H]2O)c1O`, the result was inactive.

On to `CC(=O)OC(C)C[N+](C)(C)C` (stereo not drawn), for which the call was inactive.

Take `CCCNC(C)C(=O)Nc1ccccc1C` (stereo not drawn): the outcome was inactive.

In the case of `CCN(CC)CC#CCOC(=O)C(O)(c1ccccc1)C1CCCCC1` (stereo not drawn), the compound was classed as inactive.

In the case of `CCN(Cc1ccncc1)C(=O)C(CO)c1ccccc1` (stereo not drawn), the outcome was inactive.

Turning to `CCC1(C)CC(=O)NC1=O` (stereo not drawn), the call was inactive.

The values are drawn from PubChem BioAssay (NCATS).
